Compound activity deposited in PubChem by National Center for Advancing Translational Sciences (NCATS).
The list is not random: actives were taken first. Their share in the collection is about 12%.
JMJD2A Tudor inh – inhibitors of human JMJD2A Tudor domain | O75164 | AlphaScreen JMJD2A-Tudor / H3K4me3 peptide binding | Potency, µM (highest dose often 114 µM), without a hit: at the highest dose activity change, negative = inhibition, hits mostly inhibitors | 390,000 tested, 4.4% active | AID 504339; note: % is set by controls: 0 for no effect and ±100 for the full control effect; nearly all actives have a fitted effect of over 50% in size
HP1b binding inh – HP1-beta chromodomain-methylated histone interaction inhibition; P83916; AlphaScreen HP1-beta / biotin-H3K9me3 peptide binding; Potency, µM (highest dose often 114 µM), inactives show at the highest dose activity change, negative = inhibition, actives largely listed as inhibitors; 390,000 tested, 0.56% active; note: nearly all actives have a fitted effect of over 70% in size
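HP1-beta protein (50 nM final) preincubated 30 min at room temperature with biotinylated H3(1-18)K9me3 peptide (50 nM) in PBS pH 7.4, 0.01% Tween-20, then compound added for 30 min. AlphaScreen streptavidin donor/nickel chelate acceptor beads (10 ug/mL final), 30 min dark, luminescence read.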
Sfp inh – blocks B. subtilis Sfp PPTase activity; AID 1490; Potency, µM, inactives show largest response in the series, negative = inhibition, most hits filed as inhibitors; Biochemical Sfp PPTase activity, qHTS; Q9F4F7; 310,000 tested, 3.5% active;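 note: the enzyme is Sfp with the accession as filed and its product quenches rhodamine fluorescence; 0% = enzyme reaction without inhibitor and -100% = no enzyme wells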
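Reaction rates are the 30-min fluorescence difference (ex 525, em 598 nm) in wells containing 15 nM Sfp, 5 uM rhodamine-CoA and 12.5 uM BHQ-2-YbbR at pH 7.6 with 10 mM MgCl2.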
BAZ2B inh – blocks human BAZ2B | 360,000 tested, 4.4% active | AlphaScreen BAZ2B-H3K14Ac peptide displacement | Potency, µM (top dose mostly 114 µM), inactives show top-dose activity change, negative = inhibition, usual class: inhibitors | AID 504333; note: % is set by controls: 0 for no effect and ±100 for the full control effect; nearly all actives have a fitted effect of over 60% in size
Target sequence (Q9UIF8 whole entry, looked up): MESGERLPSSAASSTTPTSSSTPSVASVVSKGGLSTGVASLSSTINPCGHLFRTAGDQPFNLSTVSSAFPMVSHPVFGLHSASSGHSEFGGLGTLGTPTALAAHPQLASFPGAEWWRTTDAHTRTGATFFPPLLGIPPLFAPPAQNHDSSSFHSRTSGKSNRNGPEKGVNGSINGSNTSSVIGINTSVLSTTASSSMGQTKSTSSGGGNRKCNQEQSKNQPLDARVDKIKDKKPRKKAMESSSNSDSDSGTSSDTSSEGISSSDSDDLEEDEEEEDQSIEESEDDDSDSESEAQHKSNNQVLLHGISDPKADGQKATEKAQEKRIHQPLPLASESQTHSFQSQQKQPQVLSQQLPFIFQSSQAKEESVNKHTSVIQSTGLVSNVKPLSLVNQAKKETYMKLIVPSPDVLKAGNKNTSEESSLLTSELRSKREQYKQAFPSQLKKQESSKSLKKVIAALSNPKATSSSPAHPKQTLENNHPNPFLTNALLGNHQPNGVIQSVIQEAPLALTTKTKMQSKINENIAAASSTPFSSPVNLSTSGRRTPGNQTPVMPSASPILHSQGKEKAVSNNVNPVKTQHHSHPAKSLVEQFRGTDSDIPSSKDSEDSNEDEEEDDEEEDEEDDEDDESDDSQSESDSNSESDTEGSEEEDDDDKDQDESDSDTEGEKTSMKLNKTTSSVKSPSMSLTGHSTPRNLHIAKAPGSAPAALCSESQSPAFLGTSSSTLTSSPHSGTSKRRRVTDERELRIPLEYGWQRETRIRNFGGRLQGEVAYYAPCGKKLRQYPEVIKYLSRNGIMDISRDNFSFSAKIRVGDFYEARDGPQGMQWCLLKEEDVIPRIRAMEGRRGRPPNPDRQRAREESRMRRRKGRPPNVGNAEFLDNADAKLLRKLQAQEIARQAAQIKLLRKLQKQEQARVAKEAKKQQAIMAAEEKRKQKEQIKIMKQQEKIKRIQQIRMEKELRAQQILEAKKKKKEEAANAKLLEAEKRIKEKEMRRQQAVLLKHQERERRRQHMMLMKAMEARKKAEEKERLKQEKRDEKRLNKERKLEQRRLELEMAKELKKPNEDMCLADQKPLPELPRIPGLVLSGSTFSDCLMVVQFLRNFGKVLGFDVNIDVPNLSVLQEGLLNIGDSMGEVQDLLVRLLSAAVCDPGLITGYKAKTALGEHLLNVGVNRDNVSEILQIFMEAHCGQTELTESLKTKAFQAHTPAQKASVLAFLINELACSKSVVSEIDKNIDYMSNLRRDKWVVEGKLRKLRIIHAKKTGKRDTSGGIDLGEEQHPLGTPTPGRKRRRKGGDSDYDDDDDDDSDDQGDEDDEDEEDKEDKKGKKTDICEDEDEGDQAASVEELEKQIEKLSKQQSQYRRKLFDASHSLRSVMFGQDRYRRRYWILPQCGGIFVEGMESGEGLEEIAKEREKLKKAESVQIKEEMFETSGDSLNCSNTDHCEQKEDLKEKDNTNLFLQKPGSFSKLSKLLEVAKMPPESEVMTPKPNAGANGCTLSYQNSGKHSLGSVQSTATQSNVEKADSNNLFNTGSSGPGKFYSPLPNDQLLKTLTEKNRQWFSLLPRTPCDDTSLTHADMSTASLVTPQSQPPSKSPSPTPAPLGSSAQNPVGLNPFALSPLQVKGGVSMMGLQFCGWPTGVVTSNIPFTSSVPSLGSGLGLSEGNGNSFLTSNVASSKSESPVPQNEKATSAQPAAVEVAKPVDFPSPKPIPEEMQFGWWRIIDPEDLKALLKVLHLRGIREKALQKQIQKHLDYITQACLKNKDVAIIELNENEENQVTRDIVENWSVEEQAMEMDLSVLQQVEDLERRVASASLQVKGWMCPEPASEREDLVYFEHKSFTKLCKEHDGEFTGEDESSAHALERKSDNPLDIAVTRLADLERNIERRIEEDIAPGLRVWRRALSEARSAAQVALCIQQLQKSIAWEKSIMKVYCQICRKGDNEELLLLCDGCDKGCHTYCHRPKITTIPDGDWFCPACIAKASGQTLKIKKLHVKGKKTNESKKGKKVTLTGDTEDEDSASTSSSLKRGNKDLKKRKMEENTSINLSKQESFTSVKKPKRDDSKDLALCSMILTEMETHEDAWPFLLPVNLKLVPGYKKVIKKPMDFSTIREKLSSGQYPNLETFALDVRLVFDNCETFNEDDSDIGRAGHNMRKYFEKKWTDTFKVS
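AlphaScreen displacement: compounds (up to 110uM) incubated 30 min at room temperature with a preformed 50 nM BAZ2B/50 nM biotinylated H3K14Ac peptide complex in PBS pH 7.4 with Tween-20. Donor and acceptor beads at 10 ug/mL final added, 20 min light-protected before reading.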
G9a block – inhibitors of human histone lysine methyltransferase G9a; G9a H3K9 monomethylation, AlphaScreen, 2 h; Potency, µM (top dose mostly 102 µM), inactives show top-dose activity, negative = inhibition, hits mostly inhibitors; 350,000 tested, 8.8% active; AID 504332; note: % is set by controls: 0 for no effect and ±100 for the full control effect; nearly all actives have a fitted effect of over 75% in size
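Enzyme 20 nM + cpd, 15 min RT; add b-H3K9 pep 500 nM / SAM 20 uM; 2 h RT; anti-H3K9me1 Ab 0.5 ug/mL + SA donor / anti-rabbit acceptor beads 20 ug/mL each, 10 min; AlphaScreen read.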
* = called active by the depositor; [ ] = remark or other dose. Calls come from the whole dose curve; as a rule, active = well fitted curve in the direction sought with a large enough effect; inconclusive = small, poorly fitted or top-dose-only effect, or another doubt; inactive = no such curve, though single readings can be large; an effect the other way counts as inactive or inconclusive. Potency is the fitted concentration of half-maximal effect.

What do the screens show for `CCC(C)Sc1nnc(NS(=O)(=O)Cc2ccccc2)s1` (centres undefined)?
JMJD2A Tudor inh: -8.2%; HP1b binding inh: 44.4%; Sfp inh: 9.3%; BAZ2B inh: -23.8%; G9a block: 31.6µM*

Results for COCCSc1nnc(NC(=O)C2CC(=O)N(c3ccccc3)C2)s1 (centres undefined) ?
JMJD2A Tudor inh: -5.8%; HP1b binding inh: 9.0%; Sfp inh: 19.8%; BAZ2B inh: -13.9%; G9a block: -20.7%

Results for COc1ccc(C2/C(=C(/O)c3ccccc3)C(=O)C(=O)N2CCO)cc1 (centres undefined) ?
JMJD2A Tudor inh: -24.0%; HP1b binding inh: 11.2%; Sfp inh: 13.3%; BAZ2B inh: 7.5%; G9a block: 44.7µM*

How did CC(Sc1ccc([N+](=O)[O-])cn1)C(=O)Nc1nccs1 (centres undefined) do in these assays?
JMJD2A Tudor inh: -20.5%; HP1b binding inh: 19.1%; Sfp inh: -26.6%; BAZ2B inh: -28.3%; G9a block: 7.94µM*

How did CCC(c1nnnn1Cc1ccco1)N(CCN1CCOCC1)Cc1cc2cc(C)ccc2[nH]c1=O (centres undefined) do in these assays?
JMJD2A Tudor inh: -9.5%; HP1b binding inh: 29.2%; Sfp inh: 44.7µM*; BAZ2B inh: 3.6%; G9a block: inconclusive

What do the screens show for `Nc1[nH]n(-c2c(Cl)cc(Cl)cc2Cl)c(=O)c1N=Nc1ccc(S(=O)(=O)Nc2ncccn2)cc1`?
JMJD2A Tudor inh: -24.1%; HP1b binding inh: 10.2%

How did NC(=O)CC1SC(N)=NC1=O (centres undefined) do in these assays?
JMJD2A Tudor inh: 11.0%; HP1b binding inh: 50.5%; Sfp inh: 22.2%; BAZ2B inh: 1.2%; G9a block: 11.9%[59 µM]

Results for NC(=O)Cn1cc(/C=N\NS(=O)(=O)c2ccc(Cl)cc2)c2ccccc21 ?
JMJD2A Tudor inh: -17.8%; HP1b binding inh: 38.8%; Sfp inh: 4.5%; BAZ2B inh: -13.1%; G9a block: 32.3%

What do the screens show for `COc1cc(N2C(=O)c3ccccc3C2=O)c2ncccc2c1`?
JMJD2A Tudor inh: -4.8%

How did CCCn1cnc2c(N)c(C)c(C)cc21 do in these assays?
JMJD2A Tudor inh: -21.1%; HP1b binding inh: 15.9%; Sfp inh: 6.9%; BAZ2B inh: 2.9%; G9a block: 1.78µM*

Results for CC1CCN(c2ccc(NC(=O)Cc3ccccc3)cc2)CC1 ?
JMJD2A Tudor inh: -18.1%; HP1b binding inh: 34.8%; Sfp inh: 6.0%; BAZ2B inh: -4.1%

Results for O=C(COC(=O)c1cnccn1)c1ccccc1 ?
JMJD2A Tudor inh: -17.1%; HP1b binding inh: 28.0%; Sfp inh: 15.8%; BAZ2B inh: -9.9%; G9a block: -7.5%

Results for N#C/C(=C\c1cc(Cl)cc(Cl)c1)c1cccnc1 ?
Sfp inh: 2.7%; G9a block: 23.9%[59 µM]

How did NC(=O)CSc1nnc2ccc(-c3ccc(Cl)cc3)nn12 do in these assays?
JMJD2A Tudor inh: -11.2%; HP1b binding inh: 27.7%; Sfp inh: 21.8%; BAZ2B inh: 89.1µM*; G9a block: 50.1µM*

How did C=CCOc1ccccc1CNn1nnnc1N do in these assays?
JMJD2A Tudor inh: -7.9%; HP1b binding inh: 18.4%; Sfp inh: -2.0%; BAZ2B inh: -2.3%; G9a block: -1.1%[12.7 µM]

What do the screens show for `CSc1nnc(NC(=O)c2nc(S(=O)(=O)Cc3cccc(C)c3)ncc2Cl)s1`?
JMJD2A Tudor inh: inconclusive; HP1b binding inh: 21.8%[57 µM]; Sfp inh: -15.0%; BAZ2B inh: 4.5%; G9a block: 4.47µM*

How did O=C(COc1ccc(Cl)cc1Cl)Nc1ccc(C(=O)Nc2ccccc2C(=O)O)cc1 do in these assays?
JMJD2A Tudor inh: 50.1µM*; HP1b binding inh: inconclusive; Sfp inh: 2.2%; BAZ2B inh: 50.1µM*

What do the screens show for `CSc1nc(-c2ccc(Cl)cc2)c(C#N)c(=O)[nH]1`?
JMJD2A Tudor inh: 1.1%; HP1b binding inh: 16.7%; Sfp inh: 27.1%; BAZ2B inh: -17.2%; G9a block: inconclusive

How did Cc1ccc(N2C(=O)[C@@H]3[C@H](C2=O)[C@H]2C=CC=NN2[C@@H]3C(=O)Nc2ccc(Cl)cc2)cc1 do in these assays?
JMJD2A Tudor inh: -7.9%[57.1 µM]; HP1b binding inh: 2.0%; Sfp inh: 39.8µM*; BAZ2B inh: 50.1µM*; G9a block: 3.16µM*

How did S=c1[nH]nc(-c2ccccn2)n1/N=C/c1cccs1 do in these assays?
JMJD2A Tudor inh: 3.55µM*; HP1b binding inh: 19.4%; Sfp inh: -15.9%; BAZ2B inh: 8.91µM*; G9a block: 3.16µM*

How did CCOC(=O)NC(=O)CN1C(=O)NC2(CCc3ccccc32)C1=O (centres undefined) do in these assays?
JMJD2A Tudor inh: -8.9%; HP1b binding inh: 40.2%; Sfp inh: 10.0%; BAZ2B inh: 0.2%; G9a block: 37.7%

What do the screens show for `COc1ccccc1N1CCN(C(c2cc3ccc(C)cc3[nH]c2=O)c2nnnn2C2CCCC2)CC1` (centres undefined)?
JMJD2A Tudor inh: inconclusive; HP1b binding inh: -0.8%; Sfp inh: 39.8µM*; BAZ2B inh: inconclusive; G9a block: 28.2µM*

How did CN(C)NC(=O)c1cccc(Cl)c1 do in these assays?
JMJD2A Tudor inh: inconclusive; HP1b binding inh: 3.1%; Sfp inh: 14.3%; BAZ2B inh: -0.3%; G9a block: 10.7%

What do the screens show for `FC(F)(F)c1ccc(C2Nc3cccc4cccc(c34)N2)cc1`?
JMJD2A Tudor inh: inconclusive; HP1b binding inh: -18.0%; Sfp inh: -0.5%; BAZ2B inh: 39.8µM*; G9a block: 35.5µM*

Results for Cc1ccccc1OCCn1c(=S)[nH]c2ccccc21 ?
JMJD2A Tudor inh: -30.8%; HP1b binding inh: 28.6%; Sfp inh: -16.7%; BAZ2B inh: -30.6%; G9a block: 39.8µM*

How did CN(C)c1ccc(/C=N/Nc2cccc(C(=O)O)c2)cc1 do in these assays?
JMJD2A Tudor inh: inconclusive; HP1b binding inh: 31.4%; Sfp inh: -29.9%; BAZ2B inh: inconclusive; G9a block: 7.94µM*

How did COc1cccc(CNC(=O)[C@H](C)NC(=O)C2CCN(S(=O)(=O)c3ccccc3)CC2)c1 do in these assays?
JMJD2A Tudor inh: inconclusive; HP1b binding inh: 7.1%; Sfp inh: 8.7%; BAZ2B inh: -6.2%; G9a block: -4.6%

What do the screens show for `Cc1cc(=O)[nH]c(SCC(=O)Nc2ccccc2C#N)c1C#N`?
JMJD2A Tudor inh: -24.3%; HP1b binding inh: 12.2%; Sfp inh: 31.6µM*; BAZ2B inh: -23.9%; G9a block: inconclusive

What do the screens show for `CCc1ccc(/C=C2\SC(=S)N(CCC(=O)NCCCN3CCOCC3)C2=O)cc1`?
JMJD2A Tudor inh: inconclusive; HP1b binding inh: -7.7%; Sfp inh: -12.8%; BAZ2B inh: 35.5µM*

How did CC(CCC(C)OC(=O)c1ccccc1C(=O)O)OC(=O)c1ccccc1C(=O)O (centres undefined) do in these assays?
JMJD2A Tudor inh: -3.5%; HP1b binding inh: 6.0%; Sfp inh: 4.0%; BAZ2B inh: -1.0%; G9a block: -25.8%
